MPTP inh = blocks calcium-induced mitochondrial swelling | actives 1.4% (n = 360,000) | isolated mouse mitochondria, Ca2+ swelling absorbance, 30 min | inhibition, % at 10 µM | AID 602449;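 active = inhibition of 50% or more, scaled per plate between neutral and stimulator controls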;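 also: 0% = DMSO wells given calcium and 100% = 1 mM EGTA wells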
Mdm2 MdmX PPI = disrupts the human Mdm2-MdmX interaction. O15151+Q00987. AID 485346. actives 3% (n = 330,000). inhibition, % at 8 µM. SaOS-2 split-luciferase Mdm2/MdmX complementation, luminescence;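 active = inhibition of at least 50% at 8 µM in the primary screen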
Target sequence (O15151 whole entry, looked up): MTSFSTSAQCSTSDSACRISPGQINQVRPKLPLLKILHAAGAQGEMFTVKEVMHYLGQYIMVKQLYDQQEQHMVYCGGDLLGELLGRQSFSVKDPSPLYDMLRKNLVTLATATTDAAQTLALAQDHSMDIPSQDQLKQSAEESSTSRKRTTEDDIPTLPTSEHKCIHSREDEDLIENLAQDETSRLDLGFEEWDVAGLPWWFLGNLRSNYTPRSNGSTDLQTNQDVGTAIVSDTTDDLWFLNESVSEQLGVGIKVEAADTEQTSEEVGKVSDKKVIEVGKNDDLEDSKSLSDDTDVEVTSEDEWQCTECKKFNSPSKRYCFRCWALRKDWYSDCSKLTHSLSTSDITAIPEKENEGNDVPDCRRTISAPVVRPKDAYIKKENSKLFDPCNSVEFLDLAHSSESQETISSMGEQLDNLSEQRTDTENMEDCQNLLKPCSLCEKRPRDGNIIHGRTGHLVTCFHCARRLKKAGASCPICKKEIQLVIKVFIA
Target sequence (Q00987 whole entry, looked up): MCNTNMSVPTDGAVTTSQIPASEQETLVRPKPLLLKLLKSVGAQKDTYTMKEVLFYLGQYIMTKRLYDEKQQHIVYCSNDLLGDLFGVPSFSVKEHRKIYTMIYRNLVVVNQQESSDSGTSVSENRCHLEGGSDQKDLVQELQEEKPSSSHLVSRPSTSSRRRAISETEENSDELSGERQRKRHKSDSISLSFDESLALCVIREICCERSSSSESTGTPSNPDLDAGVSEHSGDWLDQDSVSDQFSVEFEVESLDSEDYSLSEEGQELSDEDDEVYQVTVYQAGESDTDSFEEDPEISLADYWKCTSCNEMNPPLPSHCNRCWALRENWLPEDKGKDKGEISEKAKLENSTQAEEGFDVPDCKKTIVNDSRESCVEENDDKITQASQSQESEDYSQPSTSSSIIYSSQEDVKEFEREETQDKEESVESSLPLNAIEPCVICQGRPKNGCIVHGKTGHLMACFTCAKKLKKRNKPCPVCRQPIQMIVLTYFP
Beta cell apopt = beta cell apoptosis inhibition; protection from apoptosis, % (concentration not given with the values); actives 0.8% (n = 300,000); AID 435005; INS-1E cytokine-induced death, ATP luminescence, 48 h; percent of positive-control rescue, neutral wells zero;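 active = Every replicate reaches about 75%, or at least half do and their mean reaches it too, limit read from the data; inconclusive = At least half of replicates reach the limit but their mean does not; inactive = Under half of replicates reach the limit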;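 also: 0% = cytokine-treated negative control wells and 100% = positive control rescue; higher means more ATP so stronger rescue from cytokine killing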
Calb FLC = affects C. albicans growth with fluconazole | C. albicans CaCi-2 (fluconazole-resistant clinical isolate) + fluconazole, Alamar Blue growth, 48 h | growth inhibition, % (no concentration beside the values) | actives 0.57% (n = 300,000) | AID 1979;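 active = growth inhibition above about 58% in most replicates, limit read from the data, passing the limit was not always enough; inconclusive = exactly half the replicates above a set limit; inactive = most replicates below a set limit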;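 also: all wells also contain fluconazole at 8 µg/ml as a sub-toxic cotreatment; 0% = median of DMSO wells and 100% = median of geldanamycin control wells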
CSC inhib = blocks cancer stem cells. actives 1.1% (n = 300,000). cancer stem cell-like cells viability, luminescence. inhibition, % at 7.5 µM; in the data active = inhibition above about 75%; inconclusive = no clear call, values can overlap the other calls; tested in HMLE shEcad cells
Rh123 counter = membrane potential counter-screen of mitochondrial pore inhibitors; shares compounds with MPTP inh; inhibition, % at 10 µM; actives 78% (n = 5,000); isolated mitochondria, Rhodamine 123 fluorescence; in the data active = inhibition above about 22%;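 also: 0% = DMSO vehicle and 100% = positive control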
MPTP swell DR = MPTP inhibition, dose response swelling confirmation. shares compounds with MPTP inh. isolated mitochondria swelling, absorbance. IC50, µM. actives 58% (n = 780); in the data active = IC50 below about 20 µM
MPTP cs DR = MPTP inhibitor counter-screen activity, dose response. shares compounds with MPTP inh. isolated mitochondria counterscreen, fluorescence read-out. IC50, µM. actives 49% (n = 780). AID 651564; in the data active = IC50 below about 80 µM
* = called active by the depositor; i = inactive; ? = inconclusive; / = not tested or not shown. Most compounds without a hit are left out; they make up all but 4.8% or so of the library.

SMILES | MPTP inh | Mdm2 MdmX PPI | Beta cell apopt | Calb FLC | CSC inhib | Rh123 counter | others
O=C(Nc1cccnc1)Nc1ccc(F)c(Cl)c1 | 93* | -22 | 5 | -7 | -4 | 85*
O=C(NCc1cccnc1)Nc1cc(Cl)cc(Cl)c1 | 85* | 3 | -1 | 1 | 1 | 86*
CC(=O)NC(C)(c1ccccc1)c1nc(-c2ccc(N(C)C)cc2)cs1 (stereo not given) | 0 | / | / | / | / | /
CCCCNC(=O)CSc1nc2cc(OC)c(OC)cc2c(=O)n1Cc1ccc(OC)cc1 | 2 | 24 | -9 | 3 | -2 | /
CC(C)Nc1nc(NCCOc2ccccc2Cl)c2sc(-c3ccccc3)cc2n1 | 60* | / | / | / | / | 105*
O=C(c1ccc(Cl)c(Cl)c1)N1CCC(=O)N([C@H](COCc2ccccc2)Cc2ccccc2)CC1 | -1 | / | / | / | / | /
CC1(C(=O)Nc2ccc3c(c2)OCCO3)CN(S(C)(=O)=O)CC(=O)N1CCCN1CCOCC1 (stereo not given) | -1 | / | / | / | / | /
NC(N)=N/N=C/c1ccccc1 | 0 | -22 | / | -2 | / | /
CN(C)CCC(=O)c1ccc(Cl)cc1 | 99* | -11 | -4 | 23 | 28 | 5 | MPTP swell DR=10*;MPTP cs DR=>80
O=C(Nc1nc(-c2ccccc2)cs1)c1cccc([N+](=O)[O-])c1 | 50 | -28 | 5 | -32 | 19 | /
CCN([C@H](CO)CC(C)C)S(=O)(=O)c1ccccc1 | 0 | 15 | / | / | / | /
O=C(NCc1ccncc1)c1ccc(Oc2ccccc2)cc1 | 76* | 10 | 3 | 0 | -6 | 39*
COc1ccc([N+](=O)[O-])cc1NC(=O)CSc1ccc2ccccc2c1 | 62* | 10 | 3 | -6 | 14 | 31*
Cc1ccc(-c2nc(N/N=C/c3ccncc3)c3ccccc3n2)cc1 | 1 | -24 | 64 | 26 | -18 | /
C1CCc2c(nc3nnnn3c2NCC2CC2)C1 | 0 | 14 | 1 | 4 | -6 | /
CN(C)CCCN1c2ccccc2Sc2ccc(C(F)(F)F)cc21 | 102* | 13 | -1 | -12 | 9 | -21
O=[N+]([O-])c1cc(CS(=O)(=O)Oc2ccc(Cl)cc2)c(O)c([N+](=O)[O-])c1 | 74* | -11 | / | -14 | 1 | 59*
OC(c1cccc(OCc2ccccc2)c1)c1nnc(-c2ccccc2)o1 (stereo not given) | 104* | 9 | 50 | -7 | -7 | 96*
c1ccc(CNc2ncnc3sc4c(c23)CCC4)nc1 | -1 | 31 | -6 | 0 | -9 | /
CC(=O)Nc1cccc(NC(=O)CSc2ccc(-c3ccccn3)nn2)c1 | 0 | 21 | 1 | 27 | 0 | /
O=C(Nc1cc(Sc2nc3ccccc3s2)cc([N+](=O)[O-])c1)c1cccc(F)c1F | 94* | 27 | / | 4 | 48 | 71*
CCc1ccccc1NC(=S)NCCSc1ccc(Cl)cc1 | 94* | 8 | -3 | -8 | 20 | 94*
OC[C@@H]1CN(Cc2ccco2)C[C@H](n2cnc3c(N4CCN(c5ccccc5)CC4)ncnc32)O1 | -3 | / | / | / | / | /
COC(=O)CC/C(=N/Nc1ccc(Cl)c(Cl)c1)C(=O)OC | 0 | -1 | -7 | 10 | -1 | /
O=C(NCc1cn(-c2ccccc2)nc1-c1ccccc1)c1ccc([N+](=O)[O-])cc1 | 53* | 7 | 6 | -9 | 13 | 63*
SMILES | MPTP inh | Mdm2 MdmX PPI | Beta cell apopt | Calb FLC | CSC inhib | Rh123 counter | others
CC(C)C[C@@]12C(=O)N(c3cccc(F)c3)C(=O)N1[C@H](c1ccc(Br)cc1)[C@@H]1C(=O)N(C(C)(C)C)C(=O)[C@@H]12 | 0 | 28 | 4 | 15 | 12 | /
O=C(N/N=C/c1cc(Cl)cc([N+](=O)[O-])c1O)c1ccccc1NS(=O)(=O)c1cccs1 | 84* | 19 | 1 | 25 | 12 | 26*
O=C(O)CC1(CC(=O)Nc2nccs2)CCCCC1 | 0 | / | / | / | / | /
CCCCCCCCSc1nnc(CSc2nc3nc(C)cc(C)n3n2)o1 | 87* | 18 | ? | 2 | 62 | -2 | MPTP swell DR=i;MPTP cs DR=50*
CCn1ncc(Cl)c1C(=O)Nc1ccc2c(c1)CCC2 | 0 | 32 | / | 9 | -3 | /
CC(C)C[C@H]1CNC(=O)C(=O)N1C[C@@H]1CCCN1C[C@H](CC(C)C)N1C[C@H](Cc2ccc(O)cc2)N(CCc2ccccc2)C(=O)C1=O | 1 | / | / | / | / | /
CCCCNCCOCCOc1ccccc1-c1ccccc1 | 83* | 10 | -4 | -25 | 40 | -4 | MPTP swell DR=i;MPTP cs DR=>80
Cc1c(NC(=O)c2ccc(NS(=O)(=O)c3ccc(F)c(F)c3)cc2)c(=O)n(-c2ccccc2)n1C | 2 | -21 | -3 | / | -6 | /
COc1ccc(-c2nc3nc(N)nn3cc2C)cc1F | 0 | 7 | 1 | 3 | 1 | /
O=C(Nc1cc(F)ccc1F)N1CCN(c2ccnc3cc(Cl)ccc23)CC1 | 59* | 23 | 12 | 0 | 1 | 36*
Cc1ccc(O)c(-c2cc(C(F)(F)F)[nH]n2)c1 | 63* | 16 | 0 | -12 | 12 | 67*
Cc1c(Cl)cccc1NC(=S)NCCc1ccc(Cl)cc1 | 85* | 28 | / | -7 | 12 | 81*
CCC(C(=O)NC(C)(C)C)n1c(C(c2ccccc2)c2ccccc2)nc2ccccc21 (stereo not given) | 1 | / | / | / | / | /
COc1cc(/C=C2/C(=O)c3cccc([N+](=O)[O-])c3C2=O)c(Br)cc1O | 134* | / | -5 | / | 42 | 53*
Cc1ccc(NCC(=O)Nc2ccc(Br)cc2)cc1F | 60* | 4 | 1 | 1 | 16 | 70*
COc1ccccc1C(=O)NNC(=S)NC(=O)c1sc2ccccc2c1Cl | 98* | 44 | 0 | -8 | / | -11
CCN(CC)c1ccc(/C=C2/C(=O)c3ccc(C(=O)O)cc3C2=O)cc1 | 72* | / | -5 | / | -3 | -34
CCCCN(C(=O)c1cc(CN2C(=O)c3ccccc3C2=O)ccc1OC)c1c(N)n(CC(C)C)c(=O)[nH]c1=O | 1 | / | / | / | / | /
CC(C)N(CCC(=O)c1ccc2ccccc2c1)Cc1ccccc1 | 99* | 36 | 65 | / | 75* | -3
Cc1nn(-c2ccccc2)c2nc(C(Cl)(Cl)Cl)[nH]c(=O)c12 | 68* | 27 | 3 | -8 | 45 | 57*
O=C(COc1ccc(Cl)cc1Cl)Nc1ccccc1NS(=O)(=O)c1cccs1 | 66* | -76 | 6 | 8 | -6 | 79*
NC(=O)c1cc(S(=O)(=O)N2CCOCC2)cs1 | 1 | 13 | 1 | -8 | -10 | /
S=C(NCCc1ccccc1)Nc1cnc2ccccc2c1 | 77* | -27 | 1 | 3 | 13 | 78*
Brc1ccc2[nH]c3c(NCc4ccccn4)ncnc3c2c1 | 57* | 30 | 0 | 5 | 47 | 72*
CC(C)(CO)Nc1nc(Cl)nc(NC2CCCCC2)n1 | 2 | 19 | -4 | 4 | -26 | /
CCCCN(CCCC)S(=O)(=O)c1ccc(NC(=O)c2cccs2)cc1 | 86* | -12 | 15 | 2 | / | 72*
